Hits are enriched below; roughly 2.9% of the tested compounds scored in any of these assays.
ADAM17 inh: inhibits human ADAM17 | P78536 | recombinant ADAM17, EDANS/DABCYL FRET peptide cleavage | inhibition, % at 6.95 µM | 370,000 tested, 0.83% active | AID 720648;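 active = inhibition above the mean of compounds lying between control limits plus 3 SD, set per campaign, cut at about 8.5% in these data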
PLC-gamma1 inh: inhibitors of human phospholipase C gamma1; P19174; inhibition, % at 12.2 µM; 370,000 tested, 0.84% active; purified PLC-gamma1, fluorogenic substrate, fluorescence; AID 720700; in the data active = inhibition above about 9.5%
proKLK7 act: proKLK7 (human) activation, primary screen; P49862; purified proKLK7, EDANS-DABCYL substrate fluorescence; 100% is mature enzyme control, 0% vehicle; activation, % at 7 µM; 370,000 tested, 0.9% active; AID 652039;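 active = activation above the mean of all tested compounds plus 3 SD, computed per campaign excluding outliers beyond control limits, cut at about 13% in these data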
Target sequence (P49862 whole entry, looked up): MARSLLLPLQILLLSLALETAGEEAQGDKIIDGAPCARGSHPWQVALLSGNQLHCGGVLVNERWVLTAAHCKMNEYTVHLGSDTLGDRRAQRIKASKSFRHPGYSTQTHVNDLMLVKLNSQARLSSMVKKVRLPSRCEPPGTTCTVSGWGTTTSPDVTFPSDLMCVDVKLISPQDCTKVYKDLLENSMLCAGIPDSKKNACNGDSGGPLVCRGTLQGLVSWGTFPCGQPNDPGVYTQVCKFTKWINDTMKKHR
PLC-beta3 inh: inhibitors of human phospholipase C beta3; Q01970; Purified PLC-beta3, fluorogenic substrate, fluorescence; inhibition, % at 12.2 µM; 370,000 tested, 0.18% active; in the data active = inhibition above about 11%
ADAM10 inh: inhibits human ADAM10; recombinant ADAM10, EDANS/DABCYL FRET peptide cleavage, 3 h; inhibition, % at 7 µM; 370,000 tested, 0.62% active; AID 720582;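 active = inhibition above a per-campaign cutoff equal to the mean of compounds falling between control-based bounds plus 3 SD, cut at about 20% in these data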
ADAM10 confirm: confirmation of inhibitors of human ADAM10; 2,100 tested, 1% active; inhibition, % at 6.95 µM; ADAM10 QFRET peptide cleavage, EDANS fluorescence; shares compounds with ADAM10 inh;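 active = inhibition above about 20% chosen separately for each screening run, limit read from the data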
ADAM17 counter: counter-screen for ADAM10 exosite inhibitors: inhibitors of human ADAM17; shares compounds with ADAM10 inh; ADAM17 QFRET peptide cleavage, EDANS fluorescence; inhibition, % at 6.95 µM; 2,100 tested, 0.5% active;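 active = mean triplicate inhibition above the solvent-only control wells' mean plus 3 SD, cut at about 12% in these data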
ADAM10 counter: counter-screen for ADAM17 exosite inhibitors: inhibitors of human ADAM10 | recombinant ADAM10, EDANS/DABCYL FRET peptide cleavage, 3 h | 2,900 tested, 47% active | inhibition, % at 6.95 µM | shares compounds with ADAM17 inh;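 active = mean inhibition over the triplicate runs exceeds the activity threshold set in the earlier primary screen, cut at about 20% in these data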
ADAM17 confirm: human ADAM17 inhibition, confirmation; 2,900 tested, 65% active; recombinant ADAM17, EDANS/DABCYL QFRET peptide cleavage; AID 743257; inhibition, % at 6.95 µM; shares compounds with ADAM17 inh;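 active = mean inhibition across replicates above the hit cutoff set in the primary screen, cut at about 8.5% in these data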
Numbers stand for hits; n = inactive; x = no result given.

SMILES	ADAM17 inh	PLC-gamma1 inh	proKLK7 act	PLC-beta3 inh	ADAM10 inh	ADAM10 confirm	ADAM17 counter	ADAM10 counter	ADAM17 confirm
CC1(C(=O)NCc2ccc(C(F)(F)F)cc2)CCN1Cc1cc2ccccc2o1 (stereo unspecified)	11.3	n	n	n	24.3	n	n	n	n
O=C(O)c1cccc(S(=O)(=O)Nc2ccc(O)c(Sc3nc4ccccc4s3)c2)c1	n	n	n	n	n	x	x	x	x
Cc1[nH]c(C)c(S(=O)(=O)Nc2ccccc2)c1C(=O)N1CCCC1	n	n	n	n	n	x	x	x	x
CCc1ccc(NC2=CC(=O)CC(C)(C)C2)cc1	n	n	n	n	n	x	x	x	x
Cc1nn(-c2cc(N3CCCCC3)ccc2[N+](=O)[O-])c(=O)c2ccccc12	n	n	n	n	n	x	x	x	x
CCc1nc2ccccc2n1CC(=O)Nc1cc(C)on1	n	n	n	n	n	x	x	x	x
Cc1ccc(-n2ccc(=O)c(-c3ccnc(SCc4cccc(Cl)c4)n3)n2)cc1	n	n	n	n	n	x	x	x	x
COc1ccc(-n2c(COc3ccccc3)nnc2SCC(=O)Nc2ccccc2-c2ccccc2)cc1	11	n	n	n	20	n	n	24	13
CN(C)S(=O)(=O)c1ccc(NC(=O)Cc2ccc(S(=O)(=O)N3CCOCC3)s2)cc1	n	n	n	n	n	x	x	x	x
COc1nccnc1NS(=O)(=O)c1ccc(NC(=S)NC(=O)/C=C/c2ccc(F)cc2)cc1	10	n	n	n	24	n	n	n	n
O=C(NCc1ccccc1)C1=C[C@@H](c2ccccc2)C[C@@H](OCc2ccc(CO)cc2)O1	n	n	n	n	n	x	x	x	x
COc1ccc(CCNc2oc(COc3ccc(F)cc3)nc2C#N)cc1	10	n	n	n	24	n	n	33	18
CCN(c1ccc(NS(=O)(=O)c2cc(Cl)ccc2Cl)cc1)C(C)C	11.2	n	n	n	24.2	n	n	n	10.0
Cc1ccccc1N1CCN(CC(=O)Nc2nccs2)CC1	n	n	n	n	n	x	x	x	x
CCOC(=O)C(Cc1nc(OCc2ccccc2)cc(OCc2ccccc2)n1)=NO	8.8	n	n	n	28.4	n	n	23.6	12.1
CCc1cccc2c(C(=O)CN3C(=O)NC(C)(c4cccc5ccccc45)C3=O)c[nH]c12 (stereo unspecified)	9.6	n	n	n	30.2	n	n	28.2	16.3
CCCCOC(=O)COc1ccc(Cl)cc1Cl	n	n	n	n	n	x	x	x	x
CCOc1ccc(OCC)c(NC(=O)C2CCCN(S(=O)(=O)c3cccs3)C2)c1 (stereo unspecified)	12	n	n	n	28	n	n	n	n
CCC(C(=O)NCc1ccccc1)n1c(-c2ccc3c(c2)CCO3)nc2ccccc21 (stereo unspecified)	n	n	n	n	n	x	x	x	x
Cc1cc(C(O)c2ncc(-c3ccc(Oc4ccccc4)cc3)[nH]2)ccc1F (stereo unspecified)	13	n	n	n	21	n	n	37	16
O=C(Nc1ccccc1)OCC1COC(c2ccccc2)(c2ccccc2)O1 (stereo unspecified)	11	n	n	n	25	n	n	24	12
N#CC1=C(N)NC(SCC(=O)Nc2ccc(Br)cc2)=C(C#N)C12CCCCC2	11	n	n	n	22	n	n	30	20
OC(c1ccccc1)(c1ccccc1)C1CCN(CCCOc2cccc(Cl)c2)CC1	n	n	n	n	n	x	x	x	x
